Measurements reported in PubChem BioAssay.
A number with no mark means an inactive call. For part of these data: Measured potencies and affinities stand elsewhere. The source made the active and inactive calls. Unless noted, the rule behind the calls is not given here.

Tests used:
[1] = antimalarial activity against Dd2 strain (AID 2302;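 active = growth inhibition above 50% at the single 2 µM test dose, taken to imply half-maximal potency below 2 µM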;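 note: 0% = DMSO untreated growth and 100% = chloroquine plus artemisinin killed control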); conditions: P. falciparum Dd2 in RBCs, LDH growth readout, 72 h; at 2 µM; active compounds read high
[2] = HepG2 cytotoxicity, primary screen, cytotoxicity control for P. falciparum antimalarial project, cell-based, ATP luminescence (AID 2303;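 active = inhibition above 50%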;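 note: 0% = DMSO wells and 100% = digitonin-killed cells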); conditions: HepG2 viability, 24-48 h, at 10 µM, active compounds read high
[3] = target: L-lactate dehydrogenase (Plasmodium falciparum (isolate CDC / Honduras)) (UniProt Q27743); test: PfLDH activity inhibition – cell lysate, 3D7 strain, counter-screen for P. falciparum growth inhibition project (AID 2304);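 note: 0% = vehicle and 100% = reference inhibitor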; conditions: P. falciparum 3D7 crude extract, LDH APAD/NBT absorbance; at 2 µM; active compounds read high
[4] = inhibition of 3D7 malaria parasite growth – strain 3D7 (AID 2306);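 note: 0% = DMSO wells and 100% = chloroquine plus artemisinin control wells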; conditions: P. falciparum 3D7 erythrocytic growth, LDH absorbance, 72 h; at 2 µM; active compounds read high
[5] = target: Calcium-dependent protein kinase 1 (Plasmodium falciparum (isolate 3D7)) (UniProt P62344); test: PfCDPK1 kinase inhibitors, biochemical, TCAMS library (AID 1159585; cut-off not given, nearly all actives have IC50 up to about 0.98 µM;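 note: inhibitors leave more ATP so luminescence rises with inhibition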); conditions: recombinant PfCDPK1, Kinase-Glo ATP depletion luminescence
[6] = target: Plasmodium falciparum protein kinase 6 (PK6, PF3D7_1337100) (UniProt Q8IDW1); test: PfPK6 kinase inhibitors, biochemical, TCAMS library (AID 1159586); conditions: recombinant PfPK6, Kinase-Glo ATP depletion luminescence
[7] = target: Protein kinase 7 (PK7), Plasmodium falciparum 3D7 (PF3D7_0213400) (UniProt Q7YTF7); test: inhibition of Plasmodium PK7 catalytic activity – biochemical, TCAMS antimalarial set, Kinase-Glo luminescence (AID 1159587); conditions: recombinant PfPK7, Kinase-Glo ATP depletion luminescence
[8] = target: Calcium-dependent protein kinase 4 (Plasmodium falciparum (isolate 3D7)) (UniProt Q8IBS5); test: PfCDPK4 kinase inhibitors, biochemical, TCAMS library (AID 1159588; cut-off not given, nearly all actives have IC50 up to about 0.91 µM); conditions: recombinant PfCDPK4, Kinase-Glo ATP depletion luminescence
Chain of Calcium-dependent protein kinase 4 (Plasmodium falciparum (isolate 3D7)) (Q8IBS5 whole entry, looked up): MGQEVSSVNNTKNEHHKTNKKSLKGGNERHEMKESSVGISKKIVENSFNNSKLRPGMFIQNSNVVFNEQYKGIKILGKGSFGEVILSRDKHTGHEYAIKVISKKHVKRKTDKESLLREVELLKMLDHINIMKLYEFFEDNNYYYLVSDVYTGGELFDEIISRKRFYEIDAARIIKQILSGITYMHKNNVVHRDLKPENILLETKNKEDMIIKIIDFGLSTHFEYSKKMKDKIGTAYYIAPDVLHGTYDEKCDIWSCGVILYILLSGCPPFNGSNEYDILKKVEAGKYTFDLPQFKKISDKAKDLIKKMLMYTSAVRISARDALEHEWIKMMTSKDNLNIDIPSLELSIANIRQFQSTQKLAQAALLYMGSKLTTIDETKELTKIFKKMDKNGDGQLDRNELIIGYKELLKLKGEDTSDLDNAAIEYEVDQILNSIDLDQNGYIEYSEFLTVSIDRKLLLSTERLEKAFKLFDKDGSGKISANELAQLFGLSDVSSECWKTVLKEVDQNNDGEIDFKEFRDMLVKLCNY

Chain of Calcium-dependent protein kinase 1 (Plasmodium falciparum (isolate 3D7)) (P62344 whole entry, looked up): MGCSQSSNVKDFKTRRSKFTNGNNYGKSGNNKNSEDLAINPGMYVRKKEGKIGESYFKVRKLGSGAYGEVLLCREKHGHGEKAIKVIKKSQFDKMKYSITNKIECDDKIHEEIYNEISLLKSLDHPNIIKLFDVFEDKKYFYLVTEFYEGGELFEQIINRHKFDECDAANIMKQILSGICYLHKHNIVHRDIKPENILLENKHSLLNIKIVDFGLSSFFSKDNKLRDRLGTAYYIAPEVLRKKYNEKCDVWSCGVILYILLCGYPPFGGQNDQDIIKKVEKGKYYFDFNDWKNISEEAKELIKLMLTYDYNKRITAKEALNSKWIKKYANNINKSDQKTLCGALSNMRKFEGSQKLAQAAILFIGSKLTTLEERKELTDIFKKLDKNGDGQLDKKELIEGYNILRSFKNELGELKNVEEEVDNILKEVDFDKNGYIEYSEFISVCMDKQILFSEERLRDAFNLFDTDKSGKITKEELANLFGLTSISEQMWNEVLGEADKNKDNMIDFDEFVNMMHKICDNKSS
Chain of L-lactate dehydrogenase (Plasmodium falciparum (isolate CDC / Honduras)) (Q27743 whole entry, looked up): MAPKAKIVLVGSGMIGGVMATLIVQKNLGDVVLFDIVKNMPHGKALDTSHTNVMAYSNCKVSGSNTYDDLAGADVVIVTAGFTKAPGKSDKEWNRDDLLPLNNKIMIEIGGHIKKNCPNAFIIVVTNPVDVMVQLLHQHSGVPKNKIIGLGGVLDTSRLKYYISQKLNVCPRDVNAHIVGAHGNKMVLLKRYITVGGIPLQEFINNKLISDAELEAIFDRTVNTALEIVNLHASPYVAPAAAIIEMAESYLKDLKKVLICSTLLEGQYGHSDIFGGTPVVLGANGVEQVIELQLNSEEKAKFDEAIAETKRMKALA
Chain of Plasmodium falciparum protein kinase 6 (PK6, PF3D7_1337100) (Q8IDW1 1-305): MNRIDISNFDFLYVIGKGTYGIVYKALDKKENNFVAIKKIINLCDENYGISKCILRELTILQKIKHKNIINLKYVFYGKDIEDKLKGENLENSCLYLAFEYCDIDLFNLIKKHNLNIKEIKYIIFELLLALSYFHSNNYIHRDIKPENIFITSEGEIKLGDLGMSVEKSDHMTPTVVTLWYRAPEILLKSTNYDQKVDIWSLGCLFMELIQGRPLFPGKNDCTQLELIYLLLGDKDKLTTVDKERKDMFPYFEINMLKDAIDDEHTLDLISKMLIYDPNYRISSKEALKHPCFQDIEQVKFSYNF
Chain of Protein kinase 7 (PK7), Plasmodium falciparum 3D7 (PF3D7_0213400) (Q7YTF7 1-343): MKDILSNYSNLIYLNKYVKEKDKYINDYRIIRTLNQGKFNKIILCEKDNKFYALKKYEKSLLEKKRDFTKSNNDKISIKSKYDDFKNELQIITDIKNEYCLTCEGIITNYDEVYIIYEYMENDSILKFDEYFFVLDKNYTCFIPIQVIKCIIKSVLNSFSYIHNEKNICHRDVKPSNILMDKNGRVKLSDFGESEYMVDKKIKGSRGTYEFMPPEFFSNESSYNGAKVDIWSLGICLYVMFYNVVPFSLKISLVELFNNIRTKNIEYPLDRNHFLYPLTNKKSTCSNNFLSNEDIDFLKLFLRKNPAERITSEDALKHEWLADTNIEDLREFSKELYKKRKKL

SMILES	growth inhibition [1]	inhibition [2]	inhibition [3] [%]	growth inhibition [4]	outcome [5]	outcome [6]	outcome [7]	outcome [8]
CCN(CC)CCN(Cc1ccc(-c2ccc(C(F)(F)F)cc2)nc1)C(=O)Cn1c(SCc2ccc(F)cc2)nc(=O)c2sccc21	66% (active)	43%	-2	96% (active)	inactive	inactive	inactive	inactive
CCc1cc(NC2CCN(C)CC2)nc(Nc2cccc(OC)c2)n1	37%	22%	-6	93% (active)	inactive	inactive	inactive	inactive
Cc1noc(C)c1-c1cccc(CNCc2ccc(-c3ccc(-c4nc5ccc(C(F)(F)F)cc5[nH]4)cc3)cc2)c1	97% (active)	35%	2	102% (active)	inactive	inactive	inactive	inactive
CN1CCN(c2ccc(CNc3ccc4ncc(-c5ccc(OC(F)(F)F)cc5)n4n3)cc2)CC1	87% (active)	13%	0	94% (active)	inactive	inactive	inactive	inactive
CC(C)c1cc(N)c2cc(NC(=O)COCC(=O)Nc3ccc4nc(C(C)C)cc(N)c4c3)ccc2n1	95% (active)	-8%	0	95% (active)	inactive	inactive	inactive	inactive
O=C(NC(=S)NCc1ccncc1)c1ccccc1	-3%	-7%	1	94% (active)	inactive	inactive	inactive	inactive
O=C(O)Cc1ccc(-c2c[nH]c3ncc(-c4cccc5ncccc45)cc23)cc1	0%	7%	1	95% (active)	inactive	inactive	inactive	inactive
NCc1ccc(-c2ccccc2CNC2CCN(Cc3ccccc3)CC2)cc1	3%	20%	-2	94% (active)	inactive	inactive	inactive	inactive
CN(C)CCNC(=O)[C@H](CC1CCCCC1)NC(=O)c1ccc(O)c(-c2ccc(Cl)c(Cl)c2)c1	97% (active)	0%	-4	98% (active)	inactive	inactive	inactive	inactive
CS(=O)(=O)NCCCNCc1ccc(-c2cccc(-c3nc4ccc(C(F)(F)F)cc4[nH]3)c2)cc1	83% (active)	17%	1	100% (active)	inactive	inactive	inactive	inactive
CCN(CC)c1ccc(NC(=S)NC2CCN(CCCCCNC(=O)/C=C/c3ccc(Cl)c(Cl)c3)CC2)cc1	58% (active)	16%	3	100% (active)	inactive	inactive	inactive	inactive
Cc1c(CC(=O)NCCC2CCN(CCCCCNC(=O)/C=C/c3ccc(Cl)c(Cl)c3)CC2)sc2ccc(Cl)cc12	8%	59% (active)	0	92% (active)	inactive	inactive	inactive	inactive
O=C(NC1CCN(c2ccnc3cc(Cl)ccc23)C1)c1cccc(F)c1 (stereo not drawn)	98% (active)	30%	1	95% (active)	inactive	inactive	inactive	inactive
CS(=O)(=O)NCCCNCc1cccc(-c2ccc(-c3nc4ccc(C(F)(F)F)cc4[nH]3)cc2)c1	85% (active)	17%	-4	100% (active)	inactive	inactive	inactive	inactive
CC(=O)CC(=O)N1CCN(c2ccccc2)CC1	-6%	54% (active)	-1	85% (active)	inactive	inactive	inactive	inactive
O=C(Nc1ccc(Br)cc1)c1cc(Br)ccc1NS(=O)(=O)c1ccc(C(F)(F)F)cc1	56% (active)	53% (active)	2	100% (active)	inactive	inactive	inactive	inactive
CCCC(C)c1ccc(N2C(N)=NC(N)=NC2(C)C)cc1 (stereo not drawn)	7%	51% (active)	2	90% (active)	inactive	inactive	inactive	inactive
Cc1cc(-c2nc3ccc(N4CCN(C)CC4)cc3[nH]2)nn1Cc1cc(Cl)ccc1OCC(C)C	67% (active)	41%	1	99% (active)	inactive	inactive	inactive	inactive

SMILES	growth inhibition [1]	inhibition [2]	inhibition [3] [%]	growth inhibition [4]	outcome [5]	outcome [6]	outcome [7]	outcome [8]
Cc1cccc2[nH]c(-c3ccc(-c4ccc(CN5CCN(CCO)CC5)cc4)s3)nc12	47%	34%	0	92% (active)	inactive	inactive	inactive	inactive
FC(F)(F)c1cccc(Nc2nc3ccccc3nc2Nc2cccc(C(F)(F)F)c2)c1	100% (active)	45%	2	101% (active)	inactive	inactive	inactive	inactive
N#Cc1cccc(NC(=O)NC2CCN(CCCCCNC(=O)[C@@H]3C[C@H]3c3ccc(Cl)c(Cl)c3)CC2)c1	-2%	36%	3	102% (active)	inactive	inactive	inactive	inactive
O=C(/C=C/c1ccc(C(F)(F)F)cc1)NCCCCCN1CCC(c2c[nH]c3ccccc23)CC1	22%	96% (active)	1	101% (active)	inactive	inactive	inactive	inactive
CC[C@H]1CN(C/C=C/c2ccc(OC)cc2)CC[C@H]1CCCc1ccnc2ccc(O)cc12	72% (active)	24%	1	99% (active)	inactive	inactive	inactive	inactive
Cc1cccc2[nH]c(-c3cccc(-c4ccc(NC(=O)C(C)CN(C)C)cc4)c3)nc12 (stereo not drawn)	100% (active)	29%	-3	101% (active)	inactive	inactive	inactive	inactive
O=C(NCCCCN1CCC(c2cccc3ccccc23)CC1)c1ccc(-c2ccc(C(F)(F)F)cn2)cc1	36%	31%	0	91% (active)	inactive	inactive	inactive	inactive
CC(c1cccc(S(=O)(=O)NCc2cccc(C(F)(F)F)c2)c1)N1CCC(N2CCCCC2)CC1 (stereo not drawn)	35%	37%	2	99% (active)	inactive	inactive	inactive	inactive
NCc1ccc(CNCc2ccc(-c3ccc(-c4nc5ccc(C(F)(F)F)cc5[nH]4)s3)cc2)cc1	92% (active)	34%	-2	95% (active)	inactive	inactive	inactive	inactive
Cc1cc(Nc2cccc(Cl)c2)nc2ccc(NC(=O)c3ccc(=O)[nH]c3)cc12	23%	12%	4	100% (active)	inactive	inactive	inactive	inactive
CC(=O)Nc1ccc(C(=O)Nc2cccc(-c3ccc(-c4nc5ccc(C(F)(F)F)cc5[nH]4)cc3)c2)cn1	100% (active)	46%	-3	101% (active)	inactive	inactive	inactive	inactive
Fc1cc(Cl)ccc1Nc1ccnc2cc(-c3scnc3CNCCN3CCOCC3)ccc12	84% (active)	-7%	-2	99% (active)	inactive	inactive	inactive	inactive
CCCCCCCCCCN1C(=O)C2C(CCCCNC(C)=O)NC3(C(=O)N(Cc4ccc(C(C)(C)C)cc4)c4ccccc43)C2C1=O (stereo not drawn)	65% (active)	3%	-3	86% (active)	inactive	inactive	inactive	inactive
CCNCc1cccc(-c2ccc3ccnc(N)c3c2)c1	98% (active)	17%	0	100% (active)	inactive	inactive	inactive	inactive
COc1ccc(C=NNc2c3ccccc3nc3ccccc23)c2ccccc12	23%	9%	2	82% (active)	inactive	inactive	inactive	inactive
O=C(c1cc(C(=O)Nc2ccccc2)c(=O)n(-c2ccccc2)c1)c1cc(Cl)ccc1O	95% (active)	9%	-1	100% (active)	inactive	inactive	inactive	inactive
COc1ccc(-c2cccc(NC(=O)c3ccc(C#N)cc3)c2)cc1CN1CCN(C)CC1	2%	24%	-3	93% (active)	inactive	inactive	inactive	inactive
COc1ccc(C2CC(=O)C3=C(C2)NC(C)=C(C(=O)OC2CCCC2)C3c2cccc(O)c2)cc1OC (stereo not drawn)	98% (active)	8%	-1	101% (active)	inactive	inactive	inactive	inactive
